Reference: PubChem BioAssay (NCI)
Compounds without any hit were thinned out: in the full panel of roughly 83,000, 20% have a hit.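 Results are percent growth after 48 hours of single-concentration exposure. 100 means growth as in untreated cells, lower positive values show inhibition; negative values down to -100 show cell death.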 Values without a mark were called inactive. Calls of active or inactive are those of the source.

test system: NCI/ADR-RES ovarian; experiment: NCI-60 one-dose screen, 48 h (100 = growth as untreated, 0 = no growth, -100 = all killed); conditions: 10 µM unless noted
Method: Growth inhibition of the NCI/ADR-RES human […] tumor cell line is measured as a screen for anti-cancer activity. Cells are grown in 96 well plates and exposed to the test compound for 48 hours. Compounds are tested at a single concentration, which is 10^-5 M for most compounds. The reported endpoint is percent growth (GI% or GIPRCNT), where numbers from 0 - 100% represent growth inhibition, and numbers from -100% - 0 represent cell death. For example, a value of 40 represents 60% growth inhibition. A value of 0 means no net growth occurred over the course of the experiment. A value of -40 indicates 40% of cells at the beginning of the experiment died by the end of the experiment. A value of -100 means all cells are dead at the end of the experiment.
NCI-60 Human Tumor Cell Lines Screen was performed using the standard one-dose NCI protocol, which is described in more detail at https://dtp.cancer.gov/discovery_development/nci-60/default.htm.
Compounds with GIPRCNT values below 10 were considered active. Activity score was based on GIPRCNT using the following formula: […]
Score is 0 for GIPRCNT values of 100 or above, 50 for GIPRCNT values of 0, and 100 for GIPRCNT values of -100.

SMILES | growth
Cc1ccc(C[P+](c2ccccc2)(c2ccccc2)c2ccccc2)cc1 | 93.5%
Nc1n[nH]c2cccc(C#Cc3cccc(C(=O)Nc4cc(C(F)(F)F)cc(C(F)(F)F)c4)c3)c12 | 74.2%
CCOC(=O)c1c2c(n3cccc(F)c13)C(=O)c1ncccc1C2=O | 18.7%
COc1cc(C2c3cc(OC(C)=O)c(OC)cc3CC3C(=O)OCC32)ccc1OC(C)=O (stereo not given) | 106%
CCN(CC)CCn1c2ccc(O)cc2c2sc3cc(O)ccc3c(=O)c21 | 61.1%
COc1ccc(C2CC(c3ccc(Nc4nc(Nc5ccccc5)nc(Nc5ccccc5)n4)cc3)=NN2C(C)=O)cc1 (stereo not given) | 89.7%
O=C(/C=C/c1cccc(Cl)c1)c1cccc(OCCCOc2cccc(C(=O)/C=C/c3cccc(Cl)c3)c2)c1 | 99.6%
O=C(/C=C/c1cn(-c2ccccc2)nc1-c1ccc(Cl)cc1)c1ccc(F)cc1 | 69.8%
CCN(C)S(=O)(=O)Nc1cccc(Nc2ncnc3cc(NC(=O)CCl)ccc23)c1Cl | 59.3%
Clc1ccc2c(NC3CCC(N4CCOCC4)CC3)ccnc2c1 (stereo not given) | 77.2%
CC(=O)c1c(C)nc(SCC(=O)Nc2cccc(O)c2)n1-c1ccc(Cl)cc1 | 98.9%
O=C1/C(=C/c2cccc(F)c2)CN(C(=O)C(Cl)Cl)C/C1=C\c1cccc(F)c1 | -3.11% (active)
CC(C)c1ccc(Cc2cnc(NC(=O)c3cc(Br)cs3)s2)cc1 | 6.8% (active)
CCOC(=O)C1=C(c2ccccc2)N=C2SC=C(c3ccc(Cl)cc3)N2C1c1ccc(Cl)cc1 (stereo not given) | 92.3%
CCN1C(=S)N(c2ccccc2)C2NC(=S)N(/N=C/C=C/c3ccccc3OC)C21 (stereo not given) | 4.46% (active)
NC(=O)c1c(NC(=O)c2ccc3ccccc3c2)sc2c1CCC(=O)C2 | 85.3%
CCc1ncnc2c1ccn2C(C)c1ccc(OC)c(F)c1 (stereo not given) | 44.6%
N#CC1=C(N)Oc2c(ccc3ccccc23)C1c1ccccc1 (stereo not given) | 2.65% (active)
C#CCOc1cccc(Nc2ncnc3ccc(NC(=O)C=C)cc23)c1 | 36.1%
CSc1oc(C)nc1[P+](c1ccccc1)(c1ccccc1)c1ccccc1 | 106%

SMILES | growth
COc1ccc2c(c1)N(CCO)C1=C(C(=O)OC1)C2c1cccc(F)c1 (stereo not given) | 15.6%
Cn1ccnc1C(=O)/C=C/c1ccc(CC(=O)Nc2cc(C(F)(F)F)cc(C(F)(F)F)c2)cc1 | 65.3%
c1ccc2cc(C[n+]3ccn(CCCCCCCCCCn4cc[n+](Cc5ccc6ccccc6c5)c4)c3)ccc2c1 | 99.5%
CCC(C(=O)[C@@H](C)[C@@H](O)[C@H](C)[C@@H]1O[C@@H]([C@@H](CC)C(=O)ONC(=O)c2ccccc2)CC[C@@H]1C)[C@H]1O[C@]2(C=CC(=O)[C@]3(CC[C@@](C)([C@H]4CC[C@](O)(CC)[C@H](C)O4)O3)O2)[C@H](C)C[C@@H]1C (stereo not given in full) | 12.1%
COc1ccc(OC)c(-c2nc(SCC(=O)c3ccc(C#N)cc3)[nH]c(=O)c2C#N)c1 | 97.4%
N=C(N)c1ccc(-c2ccc(-c3ccc(Cl)cc3Cl)s2)cc1 | 77.5%
N#Cc1ccc2c(c1)C(=O)c1c-2n(CCCN)c(=O)c2cc([N+](=O)[O-])ccc12 | -36.3% (active)
C=C(C)[C@@H]1CC[C@]2(CO)CC[C@]3(C)[C@H](CC[C@@H]4[C@@]5(C)CC[C@H](NCO)C(C)(C)[C@@H]5CC[C@]43C)[C@@H]12 | -53.6% (active)
Cc1csc(Nc2nc(-c3ccccn3)nc(C(Cl)(Cl)Cl)n2)n1 | 66.8%
COC(=O)c1cc(N=C2NC(=O)/C(=C/C=C/c3ccccc3)S2)ccc1O | 5.59% (active)
CC1CCN(CCOc2ccc(CNc3ccc4nc(CCC5CCCCC5)[nH]c4c3)cc2)CC1 | 51%
C#Cc1c2c(c(OC)c3c1OCO3)[C@H]([C@H]1OC(=O)c3c1ccc(OC)c3OC)N(C)CC2 | 59.6%
COC(=O)C1Cc2ccccc2CN1C(=O)c1ccc2c(c1)Cc1ccccc1-2 (stereo not given) | 25.6% [50 µM]
Cc1ccc2c(c1)=C/C(=C\c1cc(-c3ccccc3)oc1O)C(=O)N=2 | 98.4%
Nc1ncc(-c2ccc3ncnc(Nc4cccc(Cl)c4)c3c2)cn1 | 52.2%
Cc1nc2sc(C(=O)Nc3cccc(Br)c3)c(N)c2cc1C(O)c1ccccc1 (stereo not given) | 11.7%
Cc1sc2nc(NCCc3c[nH]c4ccc(Cl)cc34)[nH]c(=O)c2c1C | 47.1%
Cc1ccc(C(=O)c2ccc(CC(=O)N/N=C/c3ccccc3O)n2C)cc1 | 69.4%
Cn1ccc(=O)c(C(=O)Nc2nsc3ccc([N+](=O)[O-])cc23)c1 | 68%
CC(=O)/C(=C\c1c(-c2ccccc2)[nH]c2ccccc12)S(C)(=O)=O | -19.5% (active)
